Screens: PubChem BioAssay, several laboratories
PLCb3 inh = PLC-beta3 (human) inhibition, primary screen. Q01970. Purified PLC-beta3, fluorogenic substrate, fluorescence. inhibition, % at 12.2 µM. 0.18% of 370,000 active;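 further: 0% = median of compound wells on plate and 100% = full blocker control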
HGIII-sPLA2 inh = Inhibits HGIII-sPLA2 liposome hydrolysis, primary screen; 0.56% of 370,000 active; inhibition, % at 12.2 µM; QFRET BODIPY PC-A2 liposome hydrolysis, fluorescence; Q9NZ20;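 active means inhibition above mean plus 3 SD of compounds lying within the high and low control bounds, cut at about 19% in these data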;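 further: 0% = median of test compound wells and 100% = no enzyme DMSO wells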
HIF activator = HIF pathway transcriptional activation; AID 1910; U2OS HRE-luciferase reporter, luminescence; normalized: DMSO 0%, desferrioxamine 100%; activation, % at 7.5 µM (by protocol); 0.32% of 300,000 active;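 active means mean activation of at least 10% of the iron chelator positive control signal, with at least half of replicates also reaching 10%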
AHR act = activates the human aryl hydrocarbon receptor. AHR-responsive luciferase reporter cells, luminescence. activation, % at 5 µM. 2.5% of 320,000 active. AID 2796; in the data active means activation above about 47%;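 further: 0% = vehicle wells and 100% = reference agonist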
PLC-gamma1 inh = inhibitors of human phospholipase C gamma1 | P19174 | purified PLC-gamma1, fluorogenic substrate, fluorescence | inhibition, % at 12.2 µM | 0.84% of 370,000 active | AID 720700; in the data active means inhibition above about 9.5%
Yeast superoxide = yeast age-related superoxide inhibition as caloric restriction mimetic. S. cerevisiae aged cells, superoxide DHE fluorescence; stronger effect = lower value. 0.18% of 330,000 active. superoxide response (% of plate mean), % at 10 µM;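 active means superoxide response under a set limit, about three screen SD below normal, cut at about 65% in these data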;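 further: yeast aged for seven days with compound at 30 °C before DHE staining; 100% = average MFI of all compound-treated wells on the plate with controls excluded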
PLCg1 ctr = counter-screen for PLC-beta3 inhibitors: inhibitors of human PLC-gamma1. shares compounds with PLC-gamma1 inh. purified PLC-gamma1, fluorogenic substrate, fluorescence. inhibition, % at 12.3 µM. 3.1% of 3,300 active; in the data active means inhibition above about 9.5%
PLCb3 confirm = human PLC-beta3 inhibition, confirmation | shares compounds with PLC-gamma1 inh | purified PLC-beta3, fluorogenic substrate fluorescence | inhibition, % at 12.3 µM | 1% of 3,300 active | AID 743261
hGIII sPLA2 conf = human GIII-sPLA2 inhibition, confirmation; shares compounds with HGIII-sPLA2 inh; recombinant hGIII-sPLA2, BODIPY PC-A2 QFRET fluorescence; inhibition, % at 12.2 µM; 34% of 2,000 active;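 active means mean inhibition across triplicates above the hit cutoff set in the earlier primary screen, cut at about 19% in these data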;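 further: 0% = enzyme with DMSO and 100% = DMSO wells lacking enzyme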
BODIPY interf = optically interferes with 535nm fluorescence in sPLA2 counter-screen | BODIPY FL product fluorescence interference, QFRET | 8.5% of 2,000 active | inhibition, % at 12.2 µM | shares compounds with HGIII-sPLA2 inh;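 active means average inhibition above the solvent-only control mean plus 3 SD, cut at about 6% in these data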;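 further: 0% = DMSO with substrate plus product and 100% = DMSO with substrate alone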
Starred values were filed as active, the others as inactive; nt = no result shown; ! = repeats disagree. An excerpt weighted towards active compounds, which were near 3.9% of everything screened. Unless noted, no stated cut-off is given here; in the data, active means inhibition above about 11%; inactive means the rest.

SMILES	PLCb3 inh	HGIII-sPLA2 inh	HIF activator	AHR act	PLC-gamma1 inh	Yeast superoxide	PLCg1 ctr	PLCb3 confirm	others
CCC(C)N1C(=O)/C(=C\c2ccc(N3CCCCCC3)cc2)C(=O)NC1=S (configuration not stated)	-19	-6	0	0	-19	114	nt	nt
CC(c1ccccc1)n1cncc1C(=O)O (configuration not stated)	6	14	0	-1	11*	104	-6	-5
C/C(=N\N1CCN(C)CC1)c1c(O)[nH]c(=O)[nH]c1=O	-3	20*	-2	0	5	97	nt	nt	hGIII sPLA2 conf=0;BODIPY interf=-6
CN(C)c1ccccc1	2	-8	nt	nt	2	nt	nt	nt
CCC(=NCc1ccco1)c1c(O)n(C2CCCCC2)c(=O)[nH]c1=O	12*	-11	0	0	1	97	-2	21*
Nc1ncnc2c1ncn2[C@@H]1O[C@H](COP(=O)(O)CP(=O)(O)O)[C@@H](O)[C@H]1O	1	7	nt	nt	73*	nt	79*	-2
O=C1NCN(c2ccccc2)C12CCN(C(CCc1ccccc1)c1nnnn1Cc1ccccc1)CC2 (configuration not stated)	1	7	nt	nt	-3	nt	nt	nt
Cc1nc2ccccc2c(=O)n1-c1ccc(Br)cc1[N+](=O)[O-]	4	0	1	-11	0	97	nt	nt
CSCCC(c1nnnn1Cc1ccccc1)N1CCC2(CC1)C(=O)NCN2c1ccccc1 (configuration not stated)	1	-6	nt	nt	11*	nt	-1	0
O=C1C(=O)c2ccccc2-c2ccccc21	2	-7	-4	23	57*	78	43*	6
CN(C)CCN(CC1CCCN(Cc2ccccc2F)C1)C(=O)Cc1ccccc1F (configuration not stated)	-3	-12	1	-2	1	111	nt	nt
CC1(C)CN=C(NCc2ccccc2Cl)S1	-1	14	2	3	12*	98	0	2
Cc1nn(CC(=O)N2CCC3(CC2)OCCO3)c(=O)c2cc3ccccc3n12	-20	9	0	3	-6	93	nt	nt
CCCCCN1C(=O)c2cc(OC)ccc2[C@@]2(C(=O)OCC)Cc3cc(OC)ccc3[C@@H]12	1	4	nt	nt	0	nt	nt	nt
COc1ccccc1Sc1ccccc1CC(C)N (configuration not stated)	-2	9	-1	-2	-1	98	nt	nt
CCOC(=O)C1SC2(C(F)F)CC1(O)c1c(c(OC)c3occc3c1OC)O2 (configuration not stated)	-3	-4	0	34	-5	112	nt	nt
COC(=O)c1cncn1C(C)c1ccccc1 (configuration not stated)	3	5	0	0	3	79	nt	nt
O=c1[nH]c(O)c(/C=C2/C=CC(c3cc(Cl)ccc3Cl)=N2)c(=O)[nH]1	-7	20*	0	0	-1	99	nt	nt	hGIII sPLA2 conf=17;BODIPY interf=2
CCCCn1c(=O)c(C(=O)Nc2ncccc2C)c(O)c2ccccc21	-35	20*	0	33	-26	101	nt	nt	hGIII sPLA2 conf=-8;BODIPY interf=-17
Cc1cccc(N=Nc2ccc(N(C)C)cc2)c1	2	20*	1	-4	5	88	nt	nt	hGIII sPLA2 conf=27*;BODIPY interf=4
O=C1NCN(c2ccccc2)C12CCN(C(c1cccc3ccccc13)c1nnnn1C1CCCCC1)CC2 (configuration not stated)	3	3	nt	nt	12*	nt	-1	-3
COc1ccc(OC)c(NP(=O)(Oc2ccccc2)Oc2ccccc2)c1	-1	-17	0	nt	11*	96	-1	1
COc1ccc(CC(=O)N(CCN(C)C)CC2CCCN(Cc3ccccc3F)C2)cc1 (configuration not stated)	-1	-14	-43	6	13*	91	-1	-2
